# Hits are enriched below; roughly 6% of the tested compounds scored in any of these assays.
# D1 antag = antagonists of human D1 dopamine receptor. activity change, negative = inhibition, % at 10 µM. hit rate 3.2% among 360,000. P21728. AID 504652. HEK293 TREx D1 cells, calcium flux, dopamine EC80; hits give low values; in the data active = activity change below about -30%; note: % is set by controls: 0 for no effect and ±100 for the full control effect
# Target sequence (P21728 whole entry, looked up): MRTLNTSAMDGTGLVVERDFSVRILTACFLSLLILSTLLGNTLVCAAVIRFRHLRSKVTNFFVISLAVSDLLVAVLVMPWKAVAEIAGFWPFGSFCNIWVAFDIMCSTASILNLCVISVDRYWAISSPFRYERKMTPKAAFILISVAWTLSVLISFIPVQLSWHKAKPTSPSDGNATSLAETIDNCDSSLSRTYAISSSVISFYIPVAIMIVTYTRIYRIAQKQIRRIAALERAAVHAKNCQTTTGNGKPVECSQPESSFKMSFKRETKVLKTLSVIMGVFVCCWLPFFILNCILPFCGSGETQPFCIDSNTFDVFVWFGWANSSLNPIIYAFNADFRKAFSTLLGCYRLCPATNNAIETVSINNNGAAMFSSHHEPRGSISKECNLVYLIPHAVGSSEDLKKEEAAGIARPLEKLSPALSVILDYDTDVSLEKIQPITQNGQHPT
#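 After overnight tetracycline induction at 30 C, force-coupled D1 HEK293 cells took up a no-wash calcium dye at room temperature. Compounds were added and monitored 180 s, and the response to EC80 dopamine was then recorded.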
# D1 potentiator = human D1 dopamine receptor positive modulation | HEK293 TREx D1 cells, calcium flux, dopamine EC20 potentiation | potentiation, % at 10 µM | hit rate 0.036% among 360,000 | AID 504651; in the data active = potentiation above about 30%; note: 0% is about no effect
# DRD3 antagonist = D3 dopamine receptor (human) antagonism; P35462; D3R cells, DiscoveRx beta-arrestin luminescence, antagonist mode; hits give low values; max response, negative = inhibition, %; hit rate 2.5% among 360,000; in the data active = max response below about -50%; inconclusive = no clear call, values can overlap the other calls; note: % is set by controls: 0 for no effect and ±100 for the full control effect
#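 Cells plated overnight at 1500 cells/well, then exposed to library compounds with dopamine controls for 90 minutes at 37 degrees C. DiscoveRx reagent added for 30–60 minutes at room temperature; luminescence read, quantitative HTS format.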
# D1 ag = activates the human D1 dopamine receptor; AID 504660; hit rate 1% among 360,000; activation, % at 2 µM; P21728; HEK293 T-REx D1 cells, calcium flux, agonist mode; in the data active = activation above about 30%; note: 0% is about no effect
#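 Tetracycline-induced HEK293 TREx D1 cells, force-coupled to calcium signalling, were dye-loaded with a no-wash calcium kit. Compound was pin-added after a 10 s baseline. Fluorescence was read kinetically at 1 cycle/s for 180 s, with calcium rises flagged as agonism.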
# DRD3 agonist = D3 dopamine receptor (human) agonism; D3R DiscoveRx beta-arrestin cells, luminescence, 90 min; max activation, %; hit rate 0.58% among 410,000; in the data active = max activation above about 30%; note: 0% is about no effect
#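 Cells at 1500/well, incubated overnight, then treated with pinned compounds (dopamine as control) for 90 min at 37 degrees C. DiscoveRx reagent added for 30 - 60 minutes at room temperature; luminescence read.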
# * hit, by the source's call; ? = inconclusive; . = no result shown.
SMILES,D1 antag,D1 potentiator,DRD3 antagonist,D1 ag,DRD3 agonist
COCCNC(=O)c1ccc2c(c1)S(=O)(=O)c1cc(Cl)ccc1C2=O,-17,-2,20,0,6
CC(C)C[C@H]1CNC(=O)C(=O)N1C[C@H](C)NC(=O)Cc1ccccc1,0,3,-52*,1,-29
COC(=O)CNC(=O)CSc1nc2c(sc(=S)n2-c2ccccc2)c(=O)[nH]1,-37*,-6,-14,1,11
CC(C)C[C@H]1CN(CCCC[C@@H]2CNC(=O)C(=O)N2CC2CCCCC2)C(=O)C(=O)N1CC1CCCCC1,.,.,54,.,5
OC(COc1ccc(Cl)cc1)CN1CCN(c2ccccc2)CC1 (configuration not stated),-16,-3,-87*,3,-2
CCOc1ccc(C2C([N+](=O)[O-])=C(C)N(C)C(=O)N2C)cc1OC (configuration not stated),-8,1,-12,1,0
O=C(c1cc2ccccc2oc1=O)N(Cc1cccs1)CC1CCCO1 (configuration not stated),-16,-1,-14,2,-10
O=C(O)CCc1ccc(-c2ccc(F)cc2)n1NC(=O)c1ccco1,-88*,-4,17,1,2
Fc1cccc(Cl)c1Cn1nnc(-c2ccc(N3CCOCC3)cc2)n1,-36*,-2,-13,6,-6
COc1ccc(C2C=C(c3ccccc3)Nc3nc(NC(=O)/C=C/c4ccccc4OC)nn32)cc1 (configuration not stated),-15,-1,.,0,-7
COc1ccc(N2CCN(c3ncnc4c3nnn4Cc3ccccc3Cl)CC2)cc1,-42*,-12,-5,8,4
O=C(CCCn1c(=O)[nH]c2ccccc2c1=O)NCc1ccccc1Cl,-23,0,.,0,-16
CC(C)(C)OC(=O)NCCc1nnc(SCC(N)=O)o1,-2,1,18,4,-2
COc1ccc(C(=O)C[n+]2ccc3c(c2)nc(-c2cc(OC)c(OC)cc2OC)n3C)cc1,-31*,-4,-16,1,-8
N#CC(c1ccc(Cl)cc1)c1c(Cl)cc(-n2ncc(=O)[nH]c2=O)cc1Cl (configuration not stated),.,.,.,.,1
CCC(=O)c1ccc(N2CCCCC2)c(F)c1,-55*,-4,9,-1,6
COc1ccc(NC(=O)CSC2=Nc3ccccc3N=C(c3ccc(F)cc3)C2)cc1OC,-12,-1,.,1,2
O=C(c1cc(-c2ccncc2)nc2ccc(Cl)cc12)N1CCN(Cc2ccc3c(c2)OCO3)CC1,1,-7,21,3,2
CCNC(=O)NC(=O)COC(=O)c1ccccc1SCC(=O)NC(=O)NCC,-8,-2,-75*,3,3
Cc1nc2ccccc2c(N)c1C(=O)/C=C/c1ccccc1,-32*,-6,-12,25,4
O=C(Cc1cccc(C(F)(F)F)c1)Nc1ccc(S(=O)(=O)N2CCCC2)cc1,15,-3,1,3,11
CC(C)c1c(C(=O)N/N=C/c2ccsc2)nnn1-c1nonc1N,28,19,-12,39*,1
O=C(Nc1ccc(C2=CN(Cc3ccccc3)CCC2=O)cc1)OCc1ccccc1,.,.,31,.,52*
CCNC(=S)NNC(=O)c1cc(-c2ccccc2C)nc2ccccc12,-11,5,-7,1,-12
Cc1cccc(N2C(=O)CS/C2=N\NC(=O)c2cccnc2)c1C,2,1,9,3,6
SMILES,D1 antag,D1 potentiator,DRD3 antagonist,D1 ag,DRD3 agonist
CC[C@@]12C(=O)N(c3ccc(OC)cc3)C(=O)N1[C@H](c1cccc(C)c1)[C@@H]1C(=O)N(Cc3ccccc3)C(=O)[C@@H]12,19,-5,7,6,45*
CN1CCN(C(CNC(=O)C(=O)Nc2ccc3c(c2)OCCO3)c2ccc(F)cc2)CC1 (configuration not stated),-3,-4,-1,4,108*
CC(=O)c1ccc(C(=O)N2CCc3c([nH]c4ccccc34)C2c2ccccn2)s1 (configuration not stated),-31*,-2,7,1,-10
CCOc1cc(C)c(S(=O)(=O)Nc2ccc3cn[nH]c3c2)cc1C,-13,3,20,33*,20
CCc1cccc(C)c1NC(=O)CSc1nc(C)cc(C)c1C(=O)Nc1ccccc1,1,2,.,5,-3
Nc1nonc1-n1nnc(C(=O)N/N=C/c2c(Cl)cccc2Cl)c1CSC1=NCCS1,10,-3,-53*,6,-2
CCOc1ccccc1NC(=O)CSc1nnc2[nH]c(=O)cc(-c3ccccc3)n12,.,3,.,-4,2
Cc1ccc(C)c(NC(=O)CSc2c3c(nc4ccc(Cl)cc24)CCCC3)c1,-3,2,.,2,43*
CCCCCCCCCCCCCCCC(=O)OC[C@@H](COP(=O)([O-])OCC[N+](C)(C)C)OC(=O)CCCCCCCCCCCCCCC,.,.,.,.,2
COc1ccc(C2/C=C\CN(S(=O)(=O)/C=C/c3ccccc3)CC(=O)N2Cc2ccc(F)cc2)cc1 (configuration not stated),-36*,-5,-20,16,-11
COc1cc(/C=C2\SC(=S)N(NC(=O)c3ccncc3)C2=O)ccc1O,27,-5,-25,22,-3
Cc1cc(C(=O)COC(=O)c2ccc(O)cc2O)c(C)n1-c1ccccc1,-7,-1,6,11,18
O=C(C[n+]1ccc(C(=O)NCc2ccccc2)cc1)c1ccc(Cl)cc1,-23,-9,23,2,8
c1cncc(C2SCCCS2)c1,.,.,-18,.,-6
COc1cc(/C=C2\SC(=S)N(C(C(=O)O)c3ccccc3)C2=O)ccc1O (configuration not stated),16,13,?,82*,-2
Cc1nn(C)c(Oc2ccc(Cl)cc2)c1C(=O)O,-33*,-8,-8,1,2
CCOc1ccc(C(=O)Nc2ccc(-c3nnc4n3CCCCC4)cc2)cc1OCC,1,2,.,1,-7
CC(C)n1[nH]c2ccccc2c1=O,.,.,-66*,.,-16
COc1ccc(C)c2sc(N3CCCC3)nc12,-37*,-2,12,0,-1
COc1ccc(C(=O)NCCN2CCOCC2)cc1S(=O)(=O)Nc1ccc(C)cc1,-36*,10,-8,6,-16
CSc1ccc(C(=S)N2CCN(Cc3ccccc3)CC2)cc1,-14,-5,?,3,-3
CCOc1ccc(/C=C/c2nc(C#N)c(N3CCN(c4ccccc4)CC3)o2)cc1,-7,-2,.,-1,16
COCCN(Cc1cc2cc(C)c(C)cc2nc1Cl)C(=O)Nc1ccccc1,0,-6,-28,1,-5
CCOC(=O)C1=CCN(S(=O)(=O)c2ccccc2)C1c1ccc(Cl)cc1 (configuration not stated),.,.,6,.,8
CCOC(=O)c1c(NC(=O)Cn2nnc3ccccc32)sc2c1CCC(C)C2 (configuration not stated),7,-3,-8,5,33*
COc1cccc(Nc2nc3cc(C)ccc3nc2NS(=O)(=O)c2ccc(Cl)cc2)c1,-50*,-4,.,58*,43*
Cc1ccc2c(c1)C(=O)C(=O)N2Cc1ccc(Br)cc1,.,.,?,.,-37

# Screening data deposited in PubChem by National Center for Advancing Translational Sciences (NCATS).
